This passage reports growth results from PubChem BioAssay (NCI).

The structures appear in SMILES notation. This is part of a sample that, as a whole, favours compounds with a hit. Of some 83,000 tested, about 20% had one in any assay.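 Assay: single dose, 48 h. Readout: percent growth (0 = no net growth; negative = cell death). Active: <10.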 Unmarked numbers belong to inactive results. The source made the active and inactive calls.

The assay concerns HL-60(TB) leukemia. Description: NCI-60 one-dose screen, 48 h (100 = growth as untreated, 0 = no growth, -100 = all killed). Particulars: 10 µM unless noted.
Take `CCCCCN(CCCCC)CC(O)c1cc(C)c2ccc3cc(C(C)C)ccc3c2c1` (stereo not given): the growth is -29.6% (active).
The result for `C=C1C(=O)O[C@H]2[C@H]1CC/C(COC(=O)c1cc3ccccc3o1)=C\CC[C@@]1(C)O[C@@H]21` reads -2.94% (active); that for `CC1=C(CCC(C)NCc2ccc(OCCCN3CCCCC3)cc2)C(C)(C)CCC1` (stereo not given), -68.7% (active).
The result for `Oc1cc(O)c(Br)cc1Br` reads 104%.
With `CCN1CCN(C(=O)[C@]23CC[C@@H](C)[C@H](C)[C@@H]2C2=CC[C@@H]4[C@@]5(C)C/C(=C/c6cccnc6)C(=O)C(C)(C)[C@@H]5CC[C@@]4(C)[C@]2(C)CC3)CC1` the figure was -38.2% (active).
As to `CC(C)(C)n1cc(-c2ccnc(NCCCNS(=O)(=O)c3ccccc3)c2)c(-c2cccc(O)c2)n1`, the growth was 32.8%.
With `CC(=O)c1cc2c(N)c(C(=O)Nc3cccc4ccncc34)sc2nc1C` the figure was 86.2%; with `O=C(/C=C/c1cccnc1)c1ccccc1`, 89.8%.
The result for `CCCCCCCCCCCCCCCCn1cc[n+](C)c1` reads 45.7%; that for `Cc1cccc[n+]1CCC[n+]1ccccc1C`, 86.4%.
With `CC1=NC(=S)NC(c2ccccc2)/C1=C1/CC(c2ccccc2O)NN1` (stereo not given) the figure was 97.2%; with `O=C(COc1ccc(-c2nc3ccccc3[nH]2)cc1)N=Nc1c(O)[nH]c2ccccc12`, 103%; with `CC1(C)CC2=C3C=C[C@@H]4[C@@]5(C)CC[C@H](O)C(C)(C)[C@@H]5CC[C@@]4(C)[C@]3(C)CC[C@@]2(C(=O)O)CC1=O`, 39%.
`CC1(C)N=C(N)N=C(N)N1c1cccc(CCc2ccccc2)c1`: the growth is 32.4%.
In the case of `CCCn1c(N)c(C(N)=O)sc1=S`, the growth was 94.9%.
The result for `CCCCN(CCCC)C(=O)[C@H](CC)[C@@H]1CC[C@@H](C)[C@@H]([C@H](C)[C@@H](O)[C@@H](C)C(=O)[C@H](CC)C2O[C@]3(C=CC(=O)[C@]4(CC[C@@](C)([C@H]5CC[C@](O)(CC)[C@H](C)O5)O4)O3)[C@H](C)C[C@@H]2C)O1` (stereo not given in full) reads -1.52% (active).
Consider `C=C(C)[C@@H]1C[C@@H]2Cc3ccc(Cl)c(C)c3N1O2`, for which the growth is 3.4% (active).
With `COc1cccc(/C=N/NC(=O)c2cnn3c2NC(c2ccccc2)C3)c1Oc1ccccc1` (stereo not given) the figure was 74.6%; with `C[C@H]1[C@H](C)CC[C@]2(C(=O)N3CCN(C)CC3)CC[C@]3(C)C(=CC[C@@H]4[C@@]5(C)C/C(=C/c6ccco6)C(=O)C(C)(C)[C@@H]5CC[C@]43C)[C@H]12`, -39.1% [100 µM] (active); with `COc1ccc(/C=C/c2c(C(=O)/C=C/c3ccccc3)c(C)nc3ccccc23)cc1`, 6.07% (active).
Regarding `CCCCOc1nc2ccc(OC)cc2cc1-c1cc(-c2ccc(Cl)cc2)nc(-c2ccc(Cl)cc2)c1`, the growth is 103%.
As for `COc1ccc(NC(=O)Nc2ccc(OCCCCCC(=O)NO)cc2)cc1`, the growth is 97.6%.
As for `COC(=O)C(Br)(C(=O)OC)C(Br)C(Br)C(Br)c1ccccc1` (stereo not given), the growth was 7.57% (active).
With `N#C/C(=C\c1ccc(C(F)(F)F)cc1)c1cc2ccccc2[nH]1` the figure was 89.3%; with `C=C1CCC2C3(C)COC(C)(C)OC3CCC2(C)C1C/C=C1/C(=O)OCC1Oc1ccccc1OC` (stereo not given), 38.6%; with `[O-][N+](=Nc1cccc(Cl)c1)c1cccc(Cl)c1`, 132%.
With `C=CC(=O)NCCOc1cccc(Nc2cc(NCCCNC(=O)C3CCC3)c(Br)cn2)c1` the figure was -55% (active).
With `CC(C)[C@H](CN)NC[C@H](C)NS(=O)(=O)c1ccc(C(C)(C)C)cc1` the figure was 95.4%; with `O=C1CCC(N2C(=O)c3cccc(NCCCCCCOc4ccc(Nc5nccc(Nc6ccccc6)n5)cc4)c3C2=O)C(=O)N1` (stereo not given), 87.2%.
As for `C=CCC(OC(C)=O)c1ccc(OC)c(OC)c1` (stereo not given), the growth is 116%.
Turning to `N#Cc1nc(-c2ccc(Cl)cc2)cc(-c2ccc(Nc3nc(N4CCCCC4)nc(N4CCCCC4)n3)cc2)c1N`, the growth was 99.2%.
The result for `O=C1CCC(C(=O)N/N=C/c2cc(F)ccc2F)N1` (stereo not given) reads 99.2%; that for `CN1C(=O)CCC(N2C(=O)c3cccc(NCCOCCOCCNC(=O)c4cc5c(o4)C(=O)c4ccccc4C5=O)c3C2=O)C1=O` (stereo not given), 0.337% (active).
As to `COCCCN1CC(O)=C(c2nc(-c3ccc(C)cc3)cs2)C1=N`, the growth was 84.9%.
On to `C=C1C(=O)O[C@H]2[C@H]1CC/C(COC(=O)c1cc3cc(Cl)ccc3[nH]1)=C\CC[C@@]1(C)O[C@@H]21`, for which the growth was -46% (active).
With `O=c1c2ccccc2sc2c(NCCN3CCOCC3)nc3ccccc3c12` the figure was 75.9%; with `NC(=O)c1ccc(-c2c3ccccc3cc3c2ccc2ccccc23)cc1`, 15.6%; with `O=C(COc1ccc(/C=C2\Oc3ccccc3C2=O)cc1)Nc1nccs1`, -36.2% (active).
Turning to `C=C(C)[C@@H]1CC[C@]2(C(=O)O)CC[C@]3(C)[C@H](CC[C@@H]4[C@@]5(C)C[C@@H](CC#Cc6ccc(Cl)cc6)C(=O)C(C)(C)[C@@H]5CC[C@]43C)[C@@H]12`, the growth is 22.2%.
Take `N#C/C(=C\c1ccc(-c2ccccc2F)o1)c1nc(-c2ccco2)cs1`: the growth was 91.2%.
